The record followed here is PubChem BioAssay (NCI).

Values joined by “and” are separate entries in the source; they are usually repeats but may differ in a detail not shown here. Equal entries are not always repeated. Compounds without any hit were thinned out: in the full panel of roughly 83,000, 20% have a hit.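 Single-dose data. Exposure time 48 hours. Values below 10 considered active.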 Values without a mark were called inactive. Active and inactive are the calls of the source.

The test system of the assay is MDA-MB-468 breast. The assay can be described thus: NCI-60 one-dose screen, 48 h (100 = growth as untreated, 0 = no growth, -100 = all killed). Particulars: 10 µM unless noted.
For `CN1CCc2nc3sc(C(N)=O)c(N)c3c(-c3cccs3)c2C1`, the growth is 14.2%.

For `Cc1c(C(N)=O)sc2nc(C)n(/N=c3\scc(-c4ccccc4)n3Cc3ccccc3)c(=O)c12`, the growth is 79.9%.

Regarding `N#Cc1cccc(/C(N)=N/C(N)=N/c2nc3ccccc3s2)c1`, the growth was 18.7%.

Turning to `COC(=O)/C=C1/SC(=Nc2ccc(C)cc2)N(CCc2c[nH]c3ccc(O)cc23)C1=O`, the growth was 48%.

Regarding `COc1ccc(C(c2cc(OC)c(OC)c(OC)c2)n2cncn2)cc1O` (stereo not given), the growth is 7.88% (active).

Consider `COc1cc(/C=N/Nc2nc(-c3ccc(F)cc3)c(C#N)c(N3CCOCC3)n2)ccc1O`, for which the growth is 87.4%.

With `C=C=COc1cccc(/C(N)=N/C(N)=N/c2nc3ccccc3s2)c1`, the growth is 102%.

`CC(=O)c1cc(C)c(OC(=O)c2ccccc2)c(C)c1`: the growth is 94%.

In the case of `CC(CO)(CO)C(=O)O`, the growth was 99.9%.

As for `CC(C)c1ccccc1NC(=O)N1CCC(C(C)C)CC1`, the growth was 99.8%.

Regarding `O=C(Nc1ccc(Cl)c(C(F)(F)F)c1)c1ccc(Nc2ccc(Cl)nn2)cc1`, the growth is 41.3%.

For the compound `CCN1CCN(CCNc2nccc(-c3c(-c4cccc(OC)c4)nc4occn34)n2)S1(=O)=O`, the growth was 100%.

As to `COC(=O)/C=C1\SC(=Nc2ccc(F)cc2)N(CCc2c[nH]c3ccccc23)C1=O`, the growth was 125%.

On to `CCN(CC)c1ccc2nc3ccc(=[N+](CC)CC)cc-3oc2c1`, for which the growth was -46.6% (active).

Turning to `CC(=O)Oc1ccccc1C(=O)Nc1cc(C(C)C)ccc1C`, the growth was -5.42% (active).

As for `COc1ccc(-c2csc(NC(=O)CO[N+](=O)[O-])n2)cc1`, the growth was 113%.

Take `CCOC(=O)c1cc2c(n1Cc1ccccc1)-c1oncc1CCC2`: the growth is 60.2%.

For `CC(C)(C)n1cc(-c2ccnc(NCCCNS(=O)(=O)c3ccccc3)c2)c(-c2ccccc2)n1`, the growth is 25.1%.

Take `NC(=S)N/N=C/c1cn(-c2ccccc2)nc1-c1cc2ccccc2oc1=O`: the growth is 43.3%.

For `CC(=O)C1CCC2C3CC=C4CC(SC(=N)N)CCC4(C)C3CCC12C` (stereo not given), the growth was -36.8% (active).

For the compound `CC1=C(N2CCOCC2)C(N2CCOCC2)=C(C)C(=O)C1=O`, the growth was 97.1%.

With `COc1ccc(-c2nc(SCCC(C)C)nc(N/N=C\c3cccc([N+](=O)[O-])c3)c2C#N)cc1`, the growth is 12.7%.

With `CN(C)c1ccc(O)c2c1CC1CC3C(N(C)C)C(=O)C(C(N)=O)=C(O)C3(O)C(=O)C1=C2O` (stereo not given), the growth is 36.7%.

Consider `COc1ccc(-c2cc(=O)c3c(OC)c4ccoc4cc3o2)cc1`, for which the growth is 101%.

On to `CCc1cccc(CC)c1N1C(=O)C=CC1=O`, for which the growth was 34.7%.

`NC(=O)c1c(NC(=O)c2ccc(C(F)(F)F)cc2Cl)sc2c1CCC(=O)C2`: the growth is -33.8% (active).

`Cc1cc2c(cc1C)[n+](Cc1ccc3ccccc3c1)cn2Cc1ccc2ccccc2c1`: the growth was -76.4% (active).

As for `CN1CCN(CCCn2c3c(sc4ncccc43)c(=O)n3nnc(-c4ccccc4)c23)CC1`, the growth was 98.6%.

Turning to `COCCCNC(=O)c1nnn2c1nc(N)c1cc(Cl)ccc12`, the growth was 88.6%.

With `c1ccc(C2=NN[C@H](c3cn(-c4ccccc4)nc3-c3ccccc3)C2)cc1`, the growth is 28.2%.

Regarding `Cc1cccc(N=NC(=S)NNc2cccc(C)c2)c1`, the growth is 116%.

`C=C1C(=O)O[C@H]2[C@H]1CC/C(COC(=O)NCc1cc[nH]c1)=C\CC[C@@]1(C)O[C@@H]21`: the growth was 16.8%.

Regarding `c1ccc(Cc2cccc[n+]2C(c2ccccc2)c2ccccc2)cc1`, the growth is -6.43% (active).

For `Clc1ccc(/C=C/c2nc(Nc3ccc(Cl)cc3)c3ccccc3n2)cc1`, the growth was 110%.

For `COc1ccc(-n2nc(C(=O)Nc3ccc(F)cc3)nc2-c2cc(OC)c(OC)c(OC)c2)cc1`, the growth was 91.9%.

With `C#Cc1cccc(NC(=O)Nc2cccc(NC(=O)CCl)c2)c1`, the growth is -43.5% [8.25 µM] (active).

`COc1c(/C(C)=N/N=c2sc(C(C)=O)nn2-c2ccc(Cl)cc2)c(Oc2ccccc2)c(OC)c2occc12`: the growth was 106% and 98.8%.

As to `COc1cc(/C=N/NC(=S)NNC(=S)NC2CCCCC2)cc(OC)c1OC`, the growth was 94.2%.

Take `Cc1ccc(C)n1-c1ccccc1-n1c(C)ccc1C`: the growth was 104%.

For `CCC(=O)Sc1ccccc1C(=O)Nc1ccc(Cl)cc1`, the growth is 27%.
